Most compounds without a hit are left out; they make up all but 6.5% or so of the library.
HCMV inh – human cytomegalovirus inhibition | activity change, negative = inhibition, % at 57.5 µM | 4.5% of 410,000 active | HFF cells, HCMV-luciferase reporter, 72 h; hits give low values; in the data active means activity change below about -60%; inconclusive means no clear call, values can overlap the other calls; inactive means above about -39%
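Luciferase read-out from HCMV-luciferase-infected HFFs (MOI 1 PFU/cell) 72 h post infection at 37C; compounds added after 16 h cell attachment; activity normalized between buffer-only basal and Salinomycin (10uM) inhibitor controls.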
LASV entry inh – Lassa virus entry inhibition | AID 540256 | Lassa virus pseudotype entry inhibition, cell reporter | Potency, µM (top dose mostly 37.9 µM), inactives show at the top dose activity change, negative = inhibition, most hits filed as inhibitors | 1.2% of 300,000 active; calls by dose curve; tested in HEK293 cells; further: potency means the concentration at half of the fitted maximal effect; nearly all actives have a fitted effect of over 50% in size
FMDV antiviral – antivirals against foot and mouth disease virus; Potency, µM (doses to about 57.9 µM), for the others: at the highest dose activity change, negative = inhibition, usual class: inhibitors; FMDV antiviral cell-based qHTS; AID 1159524; 1.2% of 410,000 active; calls by dose curve; tested in HEK293T cells; further: read-out not given here; potency means the concentration at half of the fitted maximal effect; nearly all actives have a fitted effect of over 45% in size
Vaccinia Venus – inhibitors of vaccinia virus (Venus reporter). Potency, µM (series often up to 36.5 µM), without a hit: top-dose activity change, negative = inhibition, usual class: inhibitors. 0.46% of 330,000 active. Vaccinia virus Venus reporter expression, fluorescence; calls by dose curve; tested in A549 cells; further: potency means the concentration at half of the fitted maximal effect; nearly all actives have a fitted effect of over 30% in size
Marburg entry inh – blocks Marburg virus binding to or entry into cells; Marburg virus pseudotyped entry inhibition, cell reporter; Potency, µM (titrated, usually from 37.8 µM), for inactives: at the top dose activity change, negative = inhibition, hits mostly inhibitors; 1.8% of 300,000 active; AID 540276; calls by dose curve; tested in HEK293 cells; further: potency means the concentration at half of the fitted maximal effect
Vaccinia mCherry – vaccinia inhibition (mCherry reporter); Vaccinia virus mCherry reporter infection, fluorescence; Potency, µM (doses to about 36.5 µM), for the others: at the highest dose activity change, negative = inhibition, usual class: inhibitors; 0.63% of 310,000 active; AID 720579; calls by dose curve; tested in A549 cells; further: potency means the concentration at half of the fitted maximal effect; nearly all actives have a fitted effect of over 35% in size
An asterisk follows results filed as active; i = inactive; ? = inconclusive; · = not tested or not shown; + = active, no number; ! = not active in a repeat; [ ] = another dose, or the depositor's remark. On the % scale 0 is the no-effect control and ±100 the full control effect.

SMILES	HCMV inh	LASV entry inh	FMDV antiviral	Vaccinia Venus	Marburg entry inh	Vaccinia mCherry
CCN1CCN(S(=O)(=O)c2ccc(Cl)c(C(=O)Nc3ccccc3N3CCCCC3)c2)CC1	-28.2	?	3.3%	-24.7%	11.2µM*	-29.6%
COc1cc(/C=C/C(=O)OCC(=O)N2CCC(C)CC2)ccc1O	3.3	11.6%	-4.3%	-7.7%	11.9%	-4.0%
S=C1SCN(Cc2ccco2)CN1Cc1ccco1	-99.1*	?	0.6%	-20.3%	?	?
O=C(c1cc(-c2ccc3c(c2)OCO3)on1)N1CCCCC1	39.6	2.82µM*	-29.6%	10.1%	?	10.4%
CCc1ccc(Nc2n[n+](-c3ccccc3)c(-c3cc(OC)c(OC)cc3Br)s2)cc1	22.8	·	-3.4%	?	·	?
COCCN1Cc2cc(C(=O)OC)c3c(c2C1=O)c1cc(OC)ccc1n3S(=O)(=O)c1ccc(C)cc1	-32.2	·	·	·	·	·
COc1cc(/C=C2\C(=O)ON=C2c2ccc(Cl)cc2)ccc1O	18.5	-21.9%[46.1 µM]	25.1µM*	-12.9%	?	i
O=C(NNc1c2ccccc2nc2ccccc12)c1ccccc1O	-21.7	?	-16.5%	-28.7%	?	?
CN(C)Cc1ccccc1-c1nc(N(C)C)c2ccccc2n1	·	·	-8.0%	·	·	·
CCOC(=O)[C@]12Cc3c(cc(OC)c(OC)c3OC)[C@H]1N(C(C)C)C(=O)c1cc(OC)ccc12	-99.6*	·	14.1µM*	?	·	?
O=C(COc1ccc(Br)cc1Br)NC1CCCC1	-62.7*	·	9.1%	·	·	·
O=C(COc1cccc(Cl)c1)NCC(c1cccs1)N1CCOCC1 (stereo not given)	0.0	·	-9.6%	·	·	·
CCCCc1cc(=O)oc2c(CN(C)C)c(O)ccc12	47.8	-0.9%	15.4%	-10.8%	-32.6%	-15.1%
O=C(Cn1c(=O)n(Cc2ccco2)c(=O)c2oc3ccccc3c21)Nc1ccc(F)c(Cl)c1	2.3	-8.5%[46.1 µM]	-22.7%	-12.1%	·	-2.6%
CCn1ncc2c(=O)c(C(=O)c3ccccc3)c[nH]c21	2.5	·	·	·	·	·
CCN1C(=NCc2cc(OC)c(OC)c(OC)c2)N[C@@H](c2cccc(C(F)(F)F)c2)C(C(=O)OC)=C1C	0.5	·	-7.6%	-20.2%	·	-6.8%
O=C(NCc1nnc2n1CCN(Cc1ccccc1C(F)(F)F)CC2)c1ccncc1	·	·	-15.7%	-8.2%	·	i
CC1CC2C3CC(F)C4=CC(=O)C=C[C@@]4(C)[C@@]3(F)C(O)C[C@]2(C)[C@]1(O)C(=O)COC(=O)C(C)(C)C (stereo not given in full)	·	·	-1.6%	-13.9%	·	-18.5%
COC1CC(C)C(OC)c2cc(O)cc(c2O)NC(=O)C(C)=CC=CC(C)C(OC(N)=O)C(C)=CC(C)C1OC (stereo not given)	-99.2*	?	126µM*	?	3.55µM*	?
Cc1csc2nc(COC(=O)c3cccc(NC(=O)COc4ccccc4Cl)c3)cc(=O)n12	-61.0*	-28.3%[46.1 µM]	-24.3%	-19.9%	·	i
COc1ccc2c(c1)c(CC(=O)O)c(C)n2C(=O)c1ccc(Cl)cc1	-21.3	-11.6%	-21.4%	?	?	-12.6%
COc1ccc(-c2cc(=O)c3cc(F)ccc3[nH]2)cc1	-12.1	-6.5%	-21.1%	-10.3%	9.0%	14.3%
COc1ccccc1N=c1oc2cc(O)ccc2cc1C(N)=O	-35.7	-27.6%	29.6%	?	-27.6%	-24.6%
CC(C)(CNC(=O)c1cnn(-c2nccc(-c3cccs3)n2)c1C1CC1)N1CCOCC1	·	·	0.0%	-8.2%	·	-10.6%
CCOc1ccccc1N1C(=O)NC(=O)/C(=C/c2ccc3c4c(cccc24)CC3)C1=O	48.9	-8.3%	39.8µM*	-11.3%	1.8%	·
SMILES	HCMV inh	LASV entry inh	FMDV antiviral	Vaccinia Venus	Marburg entry inh	Vaccinia mCherry
CCOC(=O)C1=CC[C@@H](c2ccc([N+](=O)[O-])cc2)N(S(=O)(=O)c2ccc(C)cc2)[C@H]1c1ccccc1	-14.3	·	-17.2%	5.1%	·	27.3%
CCCCN(CC)CCNC(=O)c1cc2c(=O)n(C)c3ccccc3c2s1	150.2	?	-9.9%	-8.2%	7.94µM*	?
CCOc1ccc(OCC(O)CNC2CCN(Cc3ccccc3)CC2)cc1 (stereo not given)	-64.4*	6.31µM*	-17.0%	?	1.58µM*	-13.2%
Nc1nc(=S)c2snnc2[nH]1	·	·	·	-6.2%	·	42.5%
Cc1cc(C)c(C)c(S(=O)(=O)Nc2ccc3cn[nH]c3c2)c1C	-84.3*	·	-10.1%	·	·	·
COCCOC1CCN(Cc2cn(Cc3ccccc3)nc2-c2cc3ccccc3o2)CC1	2.4	·	-15.2%	·	·	·
CC(C)(C)OC(=O)COc1cc(OCC(=O)OC(C)(C)C)c2c(=O)cc(-c3ccccc3)oc2c1	-26.1	?	?	11.2µM*	?	?
COc1ccc(C)cc1Nc1n[n+](-c2ccccc2)c(-c2c(Cl)cccc2Cl)s1	-99.6*	·	0.0%	10µM*	·	?
CC(CCl)OC(C)CCl (stereo not given)	-73.8*	·	-19.3%	-17.1%	·	-20.4%
C[C@H]1[C@@H](NS(=O)(=O)c2ccc(F)cc2)CC[C@@]23CCCN2C(=O)CCC[C@@H]13	15.9	·	·	·	·	·
Cc1cccc(-c2nc(CN3CCCC(C(=O)NCc4ccc(Cl)cc4)C3)c(C)o2)c1 (stereo not given)	6.6	-27.1%[46.1 µM]	?	-9.4%	7.4%[46.1 µM]	-4.6%
O=C(O)c1ccc(N=Cc2c(O)[nH]c(=O)[nH]c2=O)cc1	-76.1*	-1.4%	3.2%	-2.9%	15.3%	-4.8%
O=C(CSc1ccccn1)Nc1nonc1[N+](=O)[O-]	53.6	·	31.6µM*	·	·	·
O=C1C(CSCc2ccccc2)NC(=S)N1c1ccccc1 (stereo not given)	34.1	·	28.2µM*	·	·	·
O=C(Cc1cc(=O)[nH][nH]1)N/N=C/c1cccc(Cl)c1Cl	-102.1*!	-1.6%	-10.2%	-9.2%	?	i
COc1ccc(S(=O)(=O)c2c(C)c(NS(=O)(=O)c3ccccc3)cc(C)c2O)cc1	-62.5*!	12.0%	1.9%	-16.3%	-5.1%[46.1 µM]	-7.3%
CN(C)c1ccc(/C=C/c2cc[n+](C)cc2)cc1	-100.9*	?	-24.5%	i	?	86.4%
CN1[C@@H]2CC[C@H]1CC(OC(=O)C(O)c1ccccc1)C2 (stereo not given in full)	-12.3	·	-22.8%	-5.3%	·	-0.6%
CC(Nc1cc(C)cc(C)c1)=[N+](C)CCNS(=O)(=O)c1ccc(Cl)cc1	12.4	-11.7%[46.1 µM]	-22.7%	-11.7%	10µM*	?
COc1ccc(/C=C2\C(=O)ON=C2c2ccccc2)cc1	0.3	22.5%[46.1 µM]	35.5µM*	1.5%	?	-9.7%

Compound activity: PubChem BioAssay, National Center for Advancing Translational Sciences (NCATS)
